Laboratory results from PubChem BioAssay AID1030 (National Center for Advancing Translational Sciences (NCATS), 2008).
The campaign covered roughly 220,000 compounds. About 16,000 (7.3%) were called active. About 25% were inconclusive and are not listed. Calls follow the shape of the dose curve; as a rule, active = well fitted inhibition curve with a large enough effect (not every such curve was filed as active); inconclusive = small, poorly fitted or top-dose-only effect, or another doubt; inactive = no such curve, though single readings can be large or run the other way. What follows is part of a selection rich in actives, with near analogues and random picks from the rest.

molecular target: Aldehyde dehydrogenase 1A1 (Homo sapiens) (UniProt P00352); assay: qHTS Assay for Inhibitors of Aldehyde Dehydrogenase 1 (ALDH1A1); settings: Purified ALDH1A1, NADH fluorescence, propionaldehyde substrate; series mostly up to 75.3 µM; activity, negative = inhibition: at the top concentration;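 as to activity, negative = inhibition: plate controls were no enzyme wells and a reference inhibitor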
Potency is read from the fitted curve at half-maximal effect.

Chain of Aldehyde dehydrogenase 1A1 (Homo sapiens) (P00352 whole entry, looked up): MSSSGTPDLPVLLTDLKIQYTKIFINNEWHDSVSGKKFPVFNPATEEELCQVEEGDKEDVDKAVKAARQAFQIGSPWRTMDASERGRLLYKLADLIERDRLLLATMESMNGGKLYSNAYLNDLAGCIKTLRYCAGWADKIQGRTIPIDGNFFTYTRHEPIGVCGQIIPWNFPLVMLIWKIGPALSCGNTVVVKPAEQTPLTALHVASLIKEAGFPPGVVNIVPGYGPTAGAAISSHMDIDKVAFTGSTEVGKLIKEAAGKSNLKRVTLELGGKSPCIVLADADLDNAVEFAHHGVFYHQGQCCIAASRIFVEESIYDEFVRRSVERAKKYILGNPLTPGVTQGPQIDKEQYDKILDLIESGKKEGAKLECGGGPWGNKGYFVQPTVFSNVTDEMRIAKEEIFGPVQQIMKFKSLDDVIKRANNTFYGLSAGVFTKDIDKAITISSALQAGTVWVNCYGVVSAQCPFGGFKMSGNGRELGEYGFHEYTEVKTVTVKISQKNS

Structure (SMILES)	activity, negative = inhibition	Potency
CCCOc1ccc(NC(=O)CC2C(=O)N(C)C(=S)N2Cc2ccc3c(c2)OCO3)cc1 (centres undefined)	4.02% (inactive)	
CCc1ccc(CN(C)Cc2nc(Cc3ccccc3)no2)nc1	-4.1% (inactive)	
CC(C)(C)C1CCC(=NNC(=O)c2ccc(Br)o2)CC1 (centres undefined)	-0.649% (inactive)	
CCCn1c(=S)[nH]c2ccc(C(F)(F)F)cc21		17.8 µM (active)
CC(=O)Oc1ccccc1C1=NN(C(C)=O)C(c2ccccc2)C1 (centres undefined)	-3.23% (inactive)	
CCOC(=O)CSc1nc2c(c(=O)n(C)c(=O)n2C)n1Cc1ccccc1F		39.8 µM (active)
Cc1ccc(C(=O)NNC(=O)c2cccs2)cc1	15.8% (inactive)	
COc1cc(C=O)c(Br)cc1OCC(=O)NCc1ccccc1	-3.58% (inactive)	
CC(NC(=O)Nc1ccc2c(c1)OCO2)c1ccncc1 (centres undefined)	4.87% (inactive)	
CCCCCc1ccc(-c2ccc(OCC)cc2)nc1	3.76% (inactive)	
O=C(C1CC1)N1N=C2CCCCC2C1(O)C(F)(F)F (centres undefined)	4.47% (inactive)	
CCc1ccc(OCC(=O)OCC(=O)c2c(N)n(C)c(=O)n(C)c2=O)cc1	0.715% (inactive)	
COc1ccc(N2C(=O)/C(=C\c3ccco3)N=C2SCC(N)=O)cc1Cl	-13.6% (inactive)	
Cc1ccc2c(c1)N(C(=O)CCC(=O)N1CCc3ccccc3C1)CCO2		20 µM (active)
Cc1ccc(Nc2nc(CSc3nnnn3-c3ccccc3)cc(=O)[nH]2)cc1		22.4 µM (active)
O=C(NCc1ccccc1)C1=C[C@H](C2CC2)C[C@H](OCc2ccc(CO)cc2)O1	-12.3% (inactive)	
COc1ccc(OC)c2[nH]c(=O)c(CCNC(=O)C(=O)c3c[nH]c4ccccc34)cc12	5.85% (inactive)	
Cc1[nH][nH]c(=O)c1C(c1ccc(-c2ccc(Cl)cc2)o1)c1c(C)[nH][nH]c1=O		22.4 µM (active)
Cn1cc(CCC(=O)N2CCCC(C(=O)c3ccc(C(C)(C)C)cc3)C2)cn1 (centres undefined)	-17.2% (inactive)	
O=C(O)c1ccc(NS(=O)(=O)c2ccc3c(c2)C(=O)c2cc(S(=O)(=O)Nc4ccc(C(=O)O)cc4)ccc2-3)cc1	-1.43% (inactive)	
O=C(COC(=O)Cc1ccc(F)cc1)Nc1cc(S(=O)(=O)N2CCOCC2)ccc1N1CCCC1	8.34% (inactive)	
CCn1c(Cc2cccs2)nnc1SCC(=O)c1ccc(C)cc1		22.4 µM (active)
O=S1(=O)CCN2C(=N1)SC1=C2CCN(Cc2ccccc2)C1	13.5% (inactive)	
COc1ccc(CN(Cc2ccc(OC)cc2)C(=O)c2cccs2)cc1		8.91 µM (active)
COc1ccc(CN2CCCC(C(=O)c3ccc(Cl)cc3)C2)cc1Cn1cncn1 (centres undefined)	0.371% (inactive)	
CCNS(=O)(=O)c1ccc(NC(=O)Nc2cccc(OC)c2)cc1	-8.67% (inactive)	
CCOP(=O)(OCC)C(Nc1ccc([N+](=O)[O-])cc1)c1ccc(Cl)cc1 (centres undefined)	2.42% (inactive)	

Structure (SMILES)	activity, negative = inhibition	Potency
CCN(CC)CCCSc1nc2ccccc2s1	-13.5% (inactive)	
CCn1c(=O)cc(SCC(=O)NCc2ccc3c(c2)OCO3)c2ccccc21	4.8% (inactive)	
OCCCC1CCCCN1Cc1nc(Cc2ccccc2Cl)no1 (centres undefined)	4.73% (inactive)	
Cc1nc2cc(NC(=O)NC3CC3)ccc2n1C	-9.58% (inactive)	
CCO[C@H]1OC(C(=O)O)=C[C@@H](C2CCCCC2)[C@@H]1CCCO	-0.479% (inactive)	
O=C(CSc1ccc([N+](=O)[O-])cn1)Nc1ccc(N2CCOCC2)c(Cl)c1		22.4 µM (active)
Cc1[nH][nH]c(=O)c1C(c1ccc2c(c1)OCO2)c1c(C)[nH][nH]c1=O	-2.58% (inactive)	
COC(=O)C1C(=O)NCC1c1ccc(C)cc1 (centres undefined)	-2.39% (inactive)	
O=C(Nc1ccccc1C(F)(F)F)c1cc(-c2ccc(O)cc2)on1	-1.55% (inactive)	
C=C(C)Cn1c(N2CCN(CC)CC2)nc2c1c(=O)[nH]c(=O)n2C	-2.67% (inactive)	
CCc1ccnc(NS(=O)(=O)c2ccc3c(c2)OCCO3)c1	-10.2% (inactive)	
CCOCCCn1c(NN)nc2ccccc2c1=O	0.593% (inactive)	
CN1CCN(C(CNS(=O)(=O)c2cccs2)c2cccnc2)CC1 (centres undefined)	-6.14% (inactive)	
Cc1cnc(NC(=O)CSc2nnc(-c3ccccc3)n2Cc2ccccc2)s1	-1.75% (inactive)	
Cc1ccc(NC(=S)N(CCCN2CCC(C)CC2)Cc2ccco2)cc1	-7.69% (inactive)	
CC(C)OC(=O)CN1C(=O)c2ccccc2C1=O	8.21% (inactive)	
CCc1cc(C(=O)c2ccc(OC)cc2)c(NC(=O)CN2CCN(C)CC2)s1	1.85% (inactive)	
CCCN(Cc1cc2cccc(C)c2[nH]c1=O)S(C)(=O)=O	12% (inactive)	
C=CCn1c(COc2ccccc2C)nnc1SCC(=O)O	-4.73% (inactive)	
CCNC(=O)CN(c1ccc(C)cc1)S(=O)(=O)c1ccc(SC)cc1		11.2 µM (active)
CCC(CC)C(=O)N1CC(=O)Nc2ccc(Br)cc2C1c1ccccc1 (centres undefined)	0.759% (inactive)	
CCCCN(C)C(=O)c1ccc2c(c1)N(CC)C(=O)c1ccccc1S2(=O)=O	8.84% (inactive)	
CCC(C)NC(=O)CN(C1CCCCC1)S(C)(=O)=O (centres undefined)	0.821% (inactive)	
CCOC(=O)CNC(=O)CSc1nnc(-c2cccc(OC)c2)n1CC	-1.64% (inactive)	
CSc1ncccc1C(=O)NC1CCCCCC1	-8.2% (inactive)	
CCOc1cc(C(=S)N2CCOCC2)ccc1O		8.91 µM (active)
Cc1ccc(-c2csc(-c3cc(C)on3)n2)cc1	2.55% (inactive)	
